B1: GTACTCCA (ssRNA)
RNA 1: GAGUUCUACAGUCCGACGAUCCCAACGUACUCCACACCUGGAAUUCUCGGGUGCCAA
RNA 2: UGGAGUGUGACAAUGGUGUUUG
DNA 1: GATCGTCGGACTGTAGAACTC
DNA 2: TTGGCACCCGAGAATTCCA
modifications: constant regions annealed to DNA blockers; guide miR-122 5' phosphate
B2: ATGCTCCA (ssRNA)
RNA 1: GAGUUCUACAGUCCGACGAUCCCAACAUGCUCCACACCUGGAAUUCUCGGGUGCCAA
RNA 2: UGGAGUGUGACAAUGGUGUUUG
DNA 1: GATCGTCGGACTGTAGAACTC
DNA 2: TTGGCACCCGAGAATTCCA
modifications: constant regions annealed to DNA blockers; guide miR-122 5' phosphate
B3: GCATCTCA (ssRNA)
RNA 1: GAGUUCUACAGUCCGACGAUCCCAACGCAUCUCACACCUGGAAUUCUCGGGUGCCAA
RNA 2: UGGAGUGUGACAAUGGUGUUUG
DNA 1: GATCGTCGGACTGTAGAACTC
DNA 2: TTGGCACCCGAGAATTCCA
modifications: constant regions annealed to DNA blockers; guide miR-122 5' phosphate
B4: GTACTTCA (ssRNA)
RNA 1: GAGUUCUACAGUCCGACGAUCCCAACGUACUUCACACCUGGAAUUCUCGGGUGCCAA
RNA 2: UGGAGUGUGACAAUGGUGUUUG
DNA 1: GATCGTCGGACTGTAGAACTC
DNA 2: TTGGCACCCGAGAATTCCA
modifications: constant regions annealed to DNA blockers; guide miR-122 5' phosphate
B5: ATGTCTCA (ssRNA)
RNA 1: GAGUUCUACAGUCCGACGAUCCCAACAUGUCUCACACCUGGAAUUCUCGGGUGCCAA
RNA 2: UGGAGUGUGACAAUGGUGUUUG
DNA 1: GATCGTCGGACTGTAGAACTC
DNA 2: TTGGCACCCGAGAATTCCA
modifications: constant regions annealed to DNA blockers; guide miR-122 5' phosphate
B6: ACACCCCA (ssRNA)
RNA 1: GAGUUCUACAGUCCGACGAUCCCAACACACCCCACACCUGGAAUUCUCGGGUGCCAA
RNA 2: UGGAGUGUGACAAUGGUGUUUG
DNA 1: GATCGTCGGACTGTAGAACTC
DNA 2: TTGGCACCCGAGAATTCCA
modifications: constant regions annealed to DNA blockers; guide miR-122 5' phosphate
B7: ACATTCCA (ssRNA)
RNA 1: GAGUUCUACAGUCCGACGAUCCCAACACAUUCCACACCUGGAAUUCUCGGGUGCCAA
RNA 2: UGGAGUGUGACAAUGGUGUUUG
DNA 1: GATCGTCGGACTGTAGAACTC
DNA 2: TTGGCACCCGAGAATTCCA
modifications: constant regions annealed to DNA blockers; guide miR-122 5' phosphate
B8: GCACTCCA (ssRNA)
RNA 1: GAGUUCUACAGUCCGACGAUCCCAACGCACUCCACACCUGGAAUUCUCGGGUGCCAA
RNA 2: UGGAGUGUGACAAUGGUGUUUG
DNA 1: GATCGTCGGACTGTAGAACTC
DNA 2: TTGGCACCCGAGAATTCCA
modifications: constant regions annealed to DNA blockers; guide miR-122 5' phosphate
B9: ACACCTCA (ssRNA)
RNA 1: GAGUUCUACAGUCCGACGAUCCCAACACACCUCACACCUGGAAUUCUCGGGUGCCAA
RNA 2: UGGAGUGUGACAAUGGUGUUUG
DNA 1: GATCGTCGGACTGTAGAACTC
DNA 2: TTGGCACCCGAGAATTCCA
modifications: constant regions annealed to DNA blockers; guide miR-122 5' phosphate

Experimental findings from paper PMC12529666, “Dysregulation of AGO2-miRNA dynamics underlies the AGO2-associated Lessel–Kreienkamp syndrome” are described below.

AGO2 F182del, sequence (Q9UKV8 other isoform, or with tags, fused parts or gaps S387D;S824A;S828D;S831D;S834A;del182-182): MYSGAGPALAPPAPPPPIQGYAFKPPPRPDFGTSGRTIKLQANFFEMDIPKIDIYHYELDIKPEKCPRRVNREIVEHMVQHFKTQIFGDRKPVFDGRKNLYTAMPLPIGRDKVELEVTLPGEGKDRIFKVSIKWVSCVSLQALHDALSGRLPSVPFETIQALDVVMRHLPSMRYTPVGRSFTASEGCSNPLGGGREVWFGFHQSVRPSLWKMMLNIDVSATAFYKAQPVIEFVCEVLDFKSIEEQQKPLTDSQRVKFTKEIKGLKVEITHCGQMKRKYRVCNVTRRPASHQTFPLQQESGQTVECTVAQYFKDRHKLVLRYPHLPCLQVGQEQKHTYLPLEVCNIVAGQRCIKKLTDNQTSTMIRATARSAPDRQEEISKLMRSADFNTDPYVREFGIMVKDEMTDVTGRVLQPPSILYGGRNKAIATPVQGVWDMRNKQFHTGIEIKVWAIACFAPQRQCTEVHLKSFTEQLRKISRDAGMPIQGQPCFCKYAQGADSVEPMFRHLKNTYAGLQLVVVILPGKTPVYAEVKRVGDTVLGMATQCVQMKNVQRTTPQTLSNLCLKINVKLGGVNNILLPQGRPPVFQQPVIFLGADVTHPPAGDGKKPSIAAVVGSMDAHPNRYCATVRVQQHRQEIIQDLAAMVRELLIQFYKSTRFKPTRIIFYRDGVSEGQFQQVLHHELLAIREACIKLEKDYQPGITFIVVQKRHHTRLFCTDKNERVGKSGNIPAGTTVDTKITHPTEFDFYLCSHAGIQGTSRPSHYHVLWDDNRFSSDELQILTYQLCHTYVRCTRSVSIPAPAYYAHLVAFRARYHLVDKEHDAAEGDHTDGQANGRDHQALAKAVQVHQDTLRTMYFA
AGO2 L192P, sequence (Q9UKV8 whole entry L192P/S387D/S824A/S828D/S831D/S834A): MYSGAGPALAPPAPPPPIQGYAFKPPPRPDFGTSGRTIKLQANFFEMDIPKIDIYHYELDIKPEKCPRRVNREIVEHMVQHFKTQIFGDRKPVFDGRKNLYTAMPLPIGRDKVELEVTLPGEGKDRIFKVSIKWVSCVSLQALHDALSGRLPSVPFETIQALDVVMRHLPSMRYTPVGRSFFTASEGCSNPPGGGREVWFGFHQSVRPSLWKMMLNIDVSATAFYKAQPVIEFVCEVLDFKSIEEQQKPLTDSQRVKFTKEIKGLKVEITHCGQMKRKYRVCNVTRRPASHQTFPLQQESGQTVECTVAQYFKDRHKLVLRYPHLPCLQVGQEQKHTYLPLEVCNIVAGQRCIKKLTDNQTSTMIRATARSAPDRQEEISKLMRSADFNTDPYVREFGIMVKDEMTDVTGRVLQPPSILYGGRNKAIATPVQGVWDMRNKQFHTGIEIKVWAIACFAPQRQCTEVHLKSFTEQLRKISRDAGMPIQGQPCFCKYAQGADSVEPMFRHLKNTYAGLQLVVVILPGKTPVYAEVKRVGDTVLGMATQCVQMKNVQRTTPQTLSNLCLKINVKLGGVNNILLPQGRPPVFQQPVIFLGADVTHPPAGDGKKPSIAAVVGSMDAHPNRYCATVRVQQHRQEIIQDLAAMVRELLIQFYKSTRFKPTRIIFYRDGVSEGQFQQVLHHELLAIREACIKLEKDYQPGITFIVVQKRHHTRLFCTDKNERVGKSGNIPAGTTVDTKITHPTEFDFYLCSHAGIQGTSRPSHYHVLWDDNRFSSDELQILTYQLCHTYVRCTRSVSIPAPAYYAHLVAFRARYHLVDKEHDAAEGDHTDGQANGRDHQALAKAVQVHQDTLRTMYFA
AGO2 WT (phosphosite mutant background), sequence (Q9UKV8 whole entry S387D/S824A/S828D/S831D/S834A): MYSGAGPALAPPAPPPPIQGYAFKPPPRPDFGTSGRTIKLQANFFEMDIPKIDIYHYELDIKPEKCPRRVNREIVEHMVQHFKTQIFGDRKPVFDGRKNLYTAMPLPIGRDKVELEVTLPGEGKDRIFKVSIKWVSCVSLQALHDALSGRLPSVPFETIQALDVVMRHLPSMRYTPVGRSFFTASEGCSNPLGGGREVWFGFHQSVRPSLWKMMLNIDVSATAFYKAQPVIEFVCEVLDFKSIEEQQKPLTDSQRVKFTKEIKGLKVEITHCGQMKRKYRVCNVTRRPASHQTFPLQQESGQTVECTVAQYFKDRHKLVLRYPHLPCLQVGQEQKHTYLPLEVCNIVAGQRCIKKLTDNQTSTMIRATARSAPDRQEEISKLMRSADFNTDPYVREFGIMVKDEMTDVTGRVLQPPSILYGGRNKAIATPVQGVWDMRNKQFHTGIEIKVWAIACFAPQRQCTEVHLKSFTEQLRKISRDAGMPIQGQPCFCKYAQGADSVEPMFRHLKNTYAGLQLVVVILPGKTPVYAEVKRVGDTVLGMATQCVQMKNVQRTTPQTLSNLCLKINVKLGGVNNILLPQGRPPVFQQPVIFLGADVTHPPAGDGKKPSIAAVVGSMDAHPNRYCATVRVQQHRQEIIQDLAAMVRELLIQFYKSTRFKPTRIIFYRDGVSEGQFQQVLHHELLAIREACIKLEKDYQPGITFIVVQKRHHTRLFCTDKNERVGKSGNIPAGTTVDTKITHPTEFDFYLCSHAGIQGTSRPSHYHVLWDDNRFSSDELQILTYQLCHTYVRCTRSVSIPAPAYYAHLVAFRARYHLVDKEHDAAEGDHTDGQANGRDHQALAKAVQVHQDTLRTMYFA
AGO2 A367P, sequence (Q9UKV8 whole entry A367P/S387D/S824A/S828D/S831D/S834A): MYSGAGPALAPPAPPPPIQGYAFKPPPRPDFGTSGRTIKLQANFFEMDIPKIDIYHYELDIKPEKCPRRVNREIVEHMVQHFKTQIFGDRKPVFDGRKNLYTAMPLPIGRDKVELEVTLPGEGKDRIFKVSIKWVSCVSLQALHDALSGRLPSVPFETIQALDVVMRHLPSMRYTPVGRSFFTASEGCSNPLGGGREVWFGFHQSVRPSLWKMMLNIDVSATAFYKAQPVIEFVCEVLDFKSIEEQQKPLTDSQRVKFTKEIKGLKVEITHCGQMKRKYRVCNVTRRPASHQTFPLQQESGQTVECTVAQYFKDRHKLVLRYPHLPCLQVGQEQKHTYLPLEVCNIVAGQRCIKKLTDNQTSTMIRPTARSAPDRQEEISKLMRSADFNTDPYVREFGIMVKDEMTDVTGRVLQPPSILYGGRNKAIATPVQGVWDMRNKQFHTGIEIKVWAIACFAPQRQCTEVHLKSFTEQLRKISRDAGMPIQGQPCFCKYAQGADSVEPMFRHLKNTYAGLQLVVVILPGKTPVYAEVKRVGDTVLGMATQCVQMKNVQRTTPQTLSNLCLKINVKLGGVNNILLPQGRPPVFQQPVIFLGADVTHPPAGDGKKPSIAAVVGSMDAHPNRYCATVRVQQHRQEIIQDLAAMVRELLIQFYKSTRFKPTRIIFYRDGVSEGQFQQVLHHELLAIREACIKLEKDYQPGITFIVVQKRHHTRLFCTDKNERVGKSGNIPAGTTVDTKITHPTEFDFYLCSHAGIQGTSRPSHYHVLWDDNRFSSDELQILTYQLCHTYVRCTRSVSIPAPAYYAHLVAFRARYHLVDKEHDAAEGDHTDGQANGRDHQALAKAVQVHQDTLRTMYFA

The target of one test is AGO2 WT (phosphosite mutant background) (Homo sapiens, UniProt Q9UKV8 1-859, S387D;S824A;S828D;S831D;S834A). Put plainly: RNA Bind-n-Seq (nitrocellulose filter binding and sequencing); miR-122 guide loaded in AGO2; 60 min incubation; 30 mM Tris pH 8.0, 100 mM potassium acetate, 2 mM magnesium acetate, 0.5 mM TCEP, 0.005% NP-40, 0.01 mg/ml yeast tRNA; 3 nM AGO2-miR-122, 100 nM RNA library; 60; high values mean tight binding. The conditions noted are these: protein: recombinant; tags: His6 (N-terminal, pFastBac HTA). In short, it runs like this:
(§1)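 Fold enrichment is each target's read fraction divided by its read fraction in the input library. Sf9 insect cells expressed His-tagged AGO2 from baculovirus; the protein was loaded with a synthetic guide RNA and purified by Ni-NTA and a biotinylated capture oligo. The bound RNA was extracted, reverse-transcribed, barcode-amplified and sequenced on Illumina.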
In the case of B1, the binding signal was 0.714 fold enrichment over input.

Regarding B2, the binding signal is 0.416 fold enrichment over input.

In the case of B3, the binding signal was 0.126 fold enrichment over input.

B4: the binding signal is 0.125 fold enrichment over input.

With B5, the binding signal was 0.232 fold enrichment over input.

Regarding B6, the binding signal was 0.238 fold enrichment over input.

As to B7, the binding signal is 0.267 fold enrichment over input.

In the case of B8, the binding signal is 117 fold enrichment over input.

In the case of B9, the binding signal is 0.251 fold enrichment over input.

Another test addresses AGO2 L192P (Homo sapiens, UniProt Q9UKV8 1-859, L192P;S387D;S824A;S828D;S831D;S834A). Described as above. The conditions noted are these: protein: recombinant; tags: His6 (N-terminal, pFastBac HTA). In short, it runs like this:
as §1
Consider B1, for which the binding signal was 1.62 fold enrichment over input.

On to B2, for which the binding signal was 3.01 fold enrichment over input.

Take B3: the binding signal is 0.567 fold enrichment over input.

Take B4: the binding signal is 0.53 fold enrichment over input.

Take B5: the binding signal was 0.674 fold enrichment over input.

Regarding B6, the binding signal was 0.861 fold enrichment over input.

Take B7: the binding signal was 1.03 fold enrichment over input.

In the case of B8, the binding signal was 45.2 fold enrichment over input.

For the molecule B9, the binding signal is 1.13 fold enrichment over input.

The target in a further test is AGO2 A367P (Homo sapiens, UniProt Q9UKV8 1-859, A367P;S387D;S824A;S828D;S831D;S834A). Described as above. The conditions noted are these: protein: recombinant; tags: His6 (N-terminal, pFastBac HTA). Put shortly:
as §1
In the case of B1, the binding signal is 3.12 fold enrichment over input.

As for B2, the binding signal was 2.6 fold enrichment over input.

Regarding B3, the binding signal is 0.316 fold enrichment over input.

On to B4, for which the binding signal is 0.347 fold enrichment over input.

B5: the binding signal was 0.501 fold enrichment over input.

As for B6, the binding signal is 0.466 fold enrichment over input.

Consider B7, for which the binding signal was 0.711 fold enrichment over input.

Regarding B8, the binding signal is 66.8 fold enrichment over input.

In the case of B9, the binding signal is 0.835 fold enrichment over input.

A further test deals with AGO2 T357M (Homo sapiens, UniProt Q9UKV8 1-859, T357M;S387D;S824A;S828D;S831D;S834A). The test is described as above. The conditions noted are these: protein: recombinant; tags: His6 (N-terminal, pFastBac HTA). In short, it runs like this: as §1
AGO2 T357M, sequence (Q9UKV8 whole entry T357M/S387D/S824A/S828D/S831D/S834A): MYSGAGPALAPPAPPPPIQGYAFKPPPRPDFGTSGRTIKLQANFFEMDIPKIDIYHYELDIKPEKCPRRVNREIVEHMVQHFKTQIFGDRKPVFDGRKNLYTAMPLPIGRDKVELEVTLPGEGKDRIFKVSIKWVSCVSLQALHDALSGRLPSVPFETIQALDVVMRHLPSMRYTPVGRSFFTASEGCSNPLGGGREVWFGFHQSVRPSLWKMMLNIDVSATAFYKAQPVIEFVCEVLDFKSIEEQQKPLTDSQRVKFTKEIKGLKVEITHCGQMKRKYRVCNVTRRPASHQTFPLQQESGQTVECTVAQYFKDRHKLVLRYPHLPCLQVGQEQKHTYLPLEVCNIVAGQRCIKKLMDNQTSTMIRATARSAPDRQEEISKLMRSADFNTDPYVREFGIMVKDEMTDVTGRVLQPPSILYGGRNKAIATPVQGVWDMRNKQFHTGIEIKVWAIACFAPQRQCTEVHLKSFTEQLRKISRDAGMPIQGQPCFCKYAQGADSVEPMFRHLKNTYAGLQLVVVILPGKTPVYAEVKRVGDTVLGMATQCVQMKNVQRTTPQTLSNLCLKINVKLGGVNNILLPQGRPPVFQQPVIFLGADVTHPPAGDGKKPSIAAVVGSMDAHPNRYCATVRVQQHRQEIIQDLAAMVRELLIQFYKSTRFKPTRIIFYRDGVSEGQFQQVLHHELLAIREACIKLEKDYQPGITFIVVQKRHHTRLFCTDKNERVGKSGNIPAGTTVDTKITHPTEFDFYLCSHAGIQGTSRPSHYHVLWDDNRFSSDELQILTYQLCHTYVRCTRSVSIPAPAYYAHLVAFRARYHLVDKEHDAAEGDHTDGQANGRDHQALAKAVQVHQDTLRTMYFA
Turning to B1, the binding signal was 0.965 fold enrichment over input.

Regarding B2, the binding signal is 0.765 fold enrichment over input.

B3: the binding signal was 0.605 fold enrichment over input.

As for B4, the binding signal is 0.645 fold enrichment over input.

With B5, the binding signal is 0.678 fold enrichment over input.

B6: the binding signal is 0.678 fold enrichment over input.

For B7, the binding signal is 0.738 fold enrichment over input.

For the molecule B8, the binding signal is 44 fold enrichment over input.

Regarding B9, the binding signal is 0.737 fold enrichment over input.

For a further test, the target named is AGO2 F182del (Homo sapiens, UniProt Q9UKV8 1-859, S387D;S824A;S828D;S831D;S834A;del182-182). The test is described as above. The settings on record: protein: recombinant; tags: His6 (N-terminal, pFastBac HTA). Put shortly:
as §1
On to B1, for which the binding signal was 4.41 fold enrichment over input.

As for B2, the binding signal is 2.78 fold enrichment over input.

Turning to B3, the binding signal was 0.86 fold enrichment over input.

Turning to B4, the binding signal is 0.936 fold enrichment over input.

B5: the binding signal is 1.79 fold enrichment over input.

As to B6, the binding signal is 2.15 fold enrichment over input.

Consider B7, for which the binding signal is 2.93 fold enrichment over input.

Take B8: the binding signal is 91.6 fold enrichment over input.

Take B9: the binding signal was 4.6 fold enrichment over input.
